# Source: ChEMBL document CHEMBL1157539, “Thousands of chemical starting points for antimalarial lead identification” (Nature, 2010)
# System: Plasmodium falciparum
# Experiment: GSK_TCMDC: Inhibition of Plasmodium falciparum Dd2 in whole red blood cells, using parasite LDH activity as an index of growth. Test compounds present at 2uM
# Type: functional
row,SMILES,Inhibition
1,COc1ccc(-c2ccc(NC(=O)c3cccc(Cl)c3)cc2)cc1CNC(C)C.O=C(O)C(F)(F)F,88%
2,O=C(NCC1CC1)C1Cc2c([nH]c3ccc(Br)cc23)C2(CCN(CCc3ccccc3)CC2)N1 (centres undefined),25%
3,CCCC(C)Nc1nc(C)cc(N[C@@H](Cc2ccccc2)C(=O)Nc2ccc(OC)cc2)n1.O=C(O)C(F)(F)F (some centres undefined),72%

# System: HepG2
# Experiment: GSK_TCMDC: Percent inhibition of human HepG2 cell line. Test compounds present at 10uM.
# Type: functional
row,SMILES,Inhibition
1,O=C(NCCN1CCCCC1)N1CCCN(c2ncnc3cc(-c4ccccc4)sc23)CC1.O=C(O)C(F)(F)F,2%
2,CC1(C)N=C(N)N=C(N)C1c1ccc(Cl)cc1.Cl (centres undefined),16%
3,Nc1ncc(OC2CCCCC2)c(N)n1,0%
4,CO/C(=C\C=C\c1cc2cc(Cl)c(Cl)cc2[nH]1)C(=O)NCCCN1CC(C)N(C)CC1C (centres undefined),38%
5,CCOc1ccc(-c2nonc2NC(=O)CC(C)C)cc1OCC,0%
6,COc1ccc2nccc([C@@H](O)CN3CCC(NCc4cc5c(cc4F)SCC(=O)N5)CC3)c2n1,14%
7,COc1ccc(N2C(N)=NC(N)=NC2(C)C)cc1OC.Cl,13%
8,CCOC(=O)c1c(CCc2ccc(C(F)(F)F)cc2)nc2c(c1-c1ccc(C(=O)N[C@@H](C)c3ccncc3)cc1)C(=O)N1CCC[C@@H]21,0%
9,COc1ccc(NC(=O)[C@H](CC(C)C)Nc2cc(C)nc(NCc3cccc(C)c3)n2)cc1.O=C(O)C(F)(F)F,24%
10,Cc1cccc(N2CCN(C3CCC(NC(=O)c4cc5ccccc5[nH]4)CC3)CC2)c1C (centres undefined),49%
11,Cc1cc(-c2ccc(O)c(CNC3CCCCC3)c2)cnc1N,27%
